Compound activity deposited in PubChem by The Scripps Research Institute Molecular Screening Center.
Shown are actives, neighbours in structure and some others; about 2.3% of the full set was active somewhere.
CHRM1 PAM: human M1 muscarinic receptor positive allosteric modulators, primary screen, CHO-K1 cells, Fluo-8 calcium fluorescence, 1536-well | Muscarinic acetylcholine receptor M1 (Homo sapiens), P11229 | CHO-K1 hM1, ACh EC20; 0% = ACh EC20, 100% = maximal ACh | activation, % at 3 µM | hit rate 0.088% among 360,000 | AID 588819, 2011; in the data active means activation above about 19%, passing the limit was not always enough
Target sequence (P11229 whole entry, looked up): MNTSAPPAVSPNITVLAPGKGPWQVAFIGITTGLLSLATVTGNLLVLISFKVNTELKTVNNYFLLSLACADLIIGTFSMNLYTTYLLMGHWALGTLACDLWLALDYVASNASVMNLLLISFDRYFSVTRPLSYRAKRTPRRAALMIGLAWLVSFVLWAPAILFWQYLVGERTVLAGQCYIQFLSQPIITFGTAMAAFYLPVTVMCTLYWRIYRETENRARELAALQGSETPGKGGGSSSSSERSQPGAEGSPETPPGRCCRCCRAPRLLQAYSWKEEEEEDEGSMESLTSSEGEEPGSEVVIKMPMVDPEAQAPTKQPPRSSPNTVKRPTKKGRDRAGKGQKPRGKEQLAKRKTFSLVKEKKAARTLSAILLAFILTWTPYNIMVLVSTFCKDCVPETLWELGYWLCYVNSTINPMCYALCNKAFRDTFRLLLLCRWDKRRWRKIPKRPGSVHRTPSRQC
CHO-K1 Ca antag: M1 antagonist counterscreen hit in parental CHO-K1 cells; hit rate 0.6% among 360,000; ATP-induced calcium, Fluo-8 fluorescence; inhibition, % at 3 µM; AID 602250;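 active means inhibition above a per-plate cutoff, the plate's mean sample inhibition plus 3 SD, cut at about 24% in these data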;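 further: 0% = DMSO plus EC80 ATP and 100% = DMSO alone without ATP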
CHO-K1 Ca ag: counter-screen for M1 agonists: effect in parental CHO-K1 cells; Fluo-8 calcium fluorescence; scaled to maximal ATP response, vehicle zero; activation, % at 3 µM; hit rate 0.48% among 360,000; in the data active means activation above about 15%;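 further: untransfected CHO-K1 host cells lacking M1 receptor as counterscreen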
M1 antag: human M1 muscarinic receptor antagonists, primary screen, CHO-K1 cells, Fluo-8 calcium fluorescence, 1536-well. Muscarinic acetylcholine receptor M1 (Homo sapiens), P11229. CHO-K1 hM1, ACh EC80 antagonist. inhibition, % at 3 µM. hit rate 1.3% among 360,000. AID 588852, 2011;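 active means percent inhibition above its own plate's cutoff, namely the mean of that plate's compound wells plus 3 SD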;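 further: peak over basal fluorescence ratio during 140 s after agonist addition; 0% = ACh EC80 plus DMSO and 100% = DMSO alone without agonist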
M1 PAM parental: nonselective calcium activators in parental CHO-K1 cells, primary screen, counter-screen for M1 PAM project, cell-based, Fluo-8 calcium fluorescence, full deck, 1536-well; ATP EC20; 0% at ATP EC20, 100% at ATP max; activation, % at 3 µM; hit rate 0.02% among 360,000; AID 602247, 2012;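 active means activation above the run cutoff, the mean activation of all test compounds plus 3 SD, cut at about 40% in these data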;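 further: peak over basal fluorescence ratio in a 140 s read after ATP addition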
CHRM1 agonist: human M1 muscarinic receptor agonists, primary screen, Fluo-8 calcium fluorescence, CHO-K1 cells, HTS. CHO-K1 hM1, agonist mode; 0% DMSO, 100% acetylcholine EC100. Muscarinic acetylcholine receptor M1 (Homo sapiens), P11229. AID 588814, 2011. hit rate 0.33% among 360,000. activation, % at 3 µM;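 active means activation above the run's mean compound activation plus 3 SD, cut at about 16% in these data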;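 further: peak over basal fluorescence ratio within a 140 s kinetic read after compound addition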
* hit, by the source's call; . = no result shown.

SMILES	CHRM1 PAM	CHO-K1 Ca antag	CHO-K1 Ca ag	M1 antag	M1 PAM parental	CHRM1 agonist
CC1=CC(C)C(=O)N(C)C(C)=C1 (stereo not given)	1.1	-7.5	-0.1	-5.9	3.3	-2.9
CCN(CC)CC#Cc1ccc(C)cc1	-1.6	-1.2	0.8	2.7	3.7	-4.9
O=C(C1CC1)N1CCc2[nH]c3ccccc3c2C1	4.9	-6.5	0.3	-3.4	7.5	0.3
CCN(Cc1ccc(OC)c(COC)c1)CC1CCCN(CCc2cccc(F)c2)C1 (stereo not given)	-10.1	-10.5	0.1	4.1	14.3	-9.4
O=S1(=O)NC(CC2=CCCCC2)C2CCCCC2O1 (stereo not given)	0.5	-22.4	-0.8	-6.3	10.0	-9.2
COc1ccccc1NS(=O)(=O)c1cccc(C(=O)NCC(c2ccccc2OC)N2CCCC2)c1 (stereo not given)	-20.0	-12.8	1.2	41.6*	-4.7	-7.1
Cc1ccc(NC(=O)CSc2nnc(CNC(=O)c3c(F)cccc3Cl)o2)cc1	-4.7	25.9*	-0.1	9.4	-6.5	-4.1
COc1ccc2c3c(cccc13)C(=O)CC2	-21.4	19.0	30.1*	30.6	-12.4	119.0*
CN1CCN(Cc2nnc(-c3ccccc3)o2)CC1	0.2	-4.8	0.1	-2.6	-21.4	-2.2
COc1ccccc1C(=O)Nc1ccc(N2CCCCC2)cc1	3.5	-21.9	0.7	-8.0	19.1	-4.6
CCOc1ccc(CCNC(=O)CSc2nnnn2C)cc1OCC	3.0	1.5	15.7*	2.3	15.0	-7.4
O=C(COc1ccc(S(=O)(=O)NC2CCCCC2)cc1Cl)NCc1cccnc1	7.8	27.9*	-0.3	6.8	-8.7	-1.1
CC(C)c1c(C(=O)N/N=C/c2ccsc2)nnn1-c1nonc1N	-6.9	6.0	22.3*	17.4	14.4	27.8*
Cc1ccc(S(=O)(=O)N(C)CC(=O)NNC(=O)CCS(=O)(=O)c2ccccc2)cc1	3.2	-15.9	-0.3	-4.3	-5.0	-2.9
CCC[C@@H](CN1CCC[C@H]1CN1C(N)=NC[C@@H]1Cc1ccccc1)N1C[C@@H](Cc2ccccc2)N(CCCC2CCCC2)C1=N	-32.0	-14.4	1.3	33.0	17.1	-10.2
CN1CCN(c2nc(Nc3ccc(F)cc3)nc(Nc3ccc(F)cc3)n2)CC1	8.2	-5.7	1.7	-7.0	12.5	-6.9
CN1CCC(OC(=O)c2ccccc2Cl)CC1	-32.9	-3.5	0.0	48.4*	2.0	-13.1
NC(=O)c1ccccc1NC(=O)CN1CCCCCC1	9.6	-1.1	1.3	-11.2	-2.2	-4.4
O=C(NNS(=O)(=O)c1ccc2ccccc2c1)C1CCN(Cc2ccccc2)CC1	-21.7	2.2	0.8	84.8*	1.6	-5.4
CC1CN(C(=O)c2ccc(S(=O)(=O)Nc3cccc(C(F)(F)F)c3)cc2)CC(C)O1 (stereo not given)	-4.9	0.2	21.5*	10.0	-9.3	24.8*
CCNc1nc(Oc2ccc(=O)n(-c3ccccc3)n2)nc(N(C)C)n1	8.9	-8.2	-0.1	-11.1	19.4	-3.0
COc1ccc(O)c(/C=N/n2c(-c3ccco3)csc2=Nc2cccnc2)c1	-12.6	28.3*	0.3	14.3	-15.0	-3.9
CCCCCCCCCCCCN1[C@@H](CC(=O)OC)c2cc(F)ccc2S1(=O)=O	31.6*	-17.4	0.2	-23.1	10.9	2.5
CCOc1cc(C(=O)N2CCCC2)cc(OCC)c1OCC	-0.6	26.5*	-0.5	-19.2	-6.9	-1.1
Cc1cc(C)n(CCNC(=O)c2ccc3c(c2)OCO3)n1	1.6	-13.1	1.3	-5.4	5.6	-7.7
SMILES	CHRM1 PAM	CHO-K1 Ca antag	CHO-K1 Ca ag	M1 antag	M1 PAM parental	CHRM1 agonist
CSC1=NSC2=NC(=O)/C(=C/c3coc4ccc(O)cc4c3=O)C(=N)N12	-26.2	34.9*	27.2*	34.2*	-3.7	41.5*
CCC(C)c1ccccc1OCCCCN1CCCC1 (stereo not given)	-21.9	-9.3	1.9	48.2*	21.6	-8.6
FC(F)(F)c1cccc(NC(=S)N2CCN(c3cccc(C(F)(F)F)c3)CC2)c1	-15.0	12.4	0.3	37.7*	-3.1	-3.6
S=C(Nc1ccc(Cl)cc1)NC1CCCCC1	-4.6	10.4	10.3	0.7	-5.5	0.1
C[C@@H]1CN([C@H](C)CO)C(=O)CCCn2nncc2CO[C@@H]1CN(C)S(=O)(=O)c1ccccc1F	6.7	-14.5	0.7	-17.3	20.8	-2.6
CCOC(=O)[C@]12CCC=C1N(Cc1ccco1)C(=O)[C@H](CC(=O)NCCCOC)C2	.	-6.3	0.8	.	10.1	.
Cc1cccc(OCC(=O)NCc2ccc(F)cc2)c1	6.0	24.2*	-0.3	-3.5	-22.1	-5.7
COc1ccc(OC)c(S(=O)(=O)N2CCN(C34CC5CC(CC(C5)C3)C4)CC2)c1	-20.1	-2.0	0.7	47.8*	1.5	-5.8
N#Cc1cccc(NC(=O)c2cc(C3CCCCN3C(=O)CCCc3ccccc3)on2)c1 (stereo not given)	6.4	-5.8	3.3	-11.4	-0.5	0.6
c1ccc(-c2ccccc2OCCN2CCCC2)cc1	-28.6	18.4	-0.1	67.6*	-23.5	-11.2
N#CC1=C2SCCN2C(=O)C(C#N)C12CCCCC2 (stereo not given)	-3.1	25.3*	-0.1	10.5	-7.6	-3.7
COc1cc(C(=O)Nc2cccc(-n3cnnn3)c2)cc(OC)c1OC	1.3	-12.6	3.9	-1.7	15.1	-0.4
Cc1ccc(Cl)cc1NC1=NC(=S)N(C(C)C)C12CCCCC2	4.1	-9.9	0.2	-5.2	6.7	-2.4
Cc1cc(OC(C)C(=O)NC2CCN(Cc3ccccc3)CC2)c2c(C)cc(=O)oc2c1 (stereo not given)	-5.0	-19.4	0.1	9.2	2.8	15.5
O=C(Nc1cccc(F)c1)C1CCCN(S(=O)(=O)c2cccc3cccnc23)C1 (stereo not given)	-4.0	-3.9	5.8	1.5	-9.7	0.3
CCc1ccc(OC)c(S(=O)(=O)Nc2ccc(Cc3ccncc3)cc2)c1	-18.4	11.6	15.3*	36.4*	17.7	-5.5
C=CCC[C@@H](Cc1ccc(F)cc1)C(=O)OC[C@H](Cc1c[nH]c2ccccc12)NC(=O)[C@@H](CC=C)CC(=O)NCCO	5.5	7.5	18.0*	0.8	1.7	1.2
CN(CCOc1ccc(Cl)cc1)C(=O)c1cccc(S(=O)(=O)N2CCN(Cc3ccccc3)CC2)c1	-14.5	11.2	12.9	39.7*	-12.0	-0.3
